Source: PubChem BioAssay AID2553 (Johns Hopkins Ion Channel Center, 2010)
The campaign covered roughly 310,000 compounds. About 3,300 (1.1%) were called active.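 Rule for the calls: active = B-score under library mean minus 3 SD, initial fluorescence not abnormally high, positive integrated signal ratio; inactive = the rest.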 Many of the other results were omitted from the sample, so actives are more common in it than they were.

Each compound was assayed against Short transient receptor potential channel 6 (Mus musculus) (UniProt Q61143) (assay: mouse TRPC6 channel inhibitors, primary screen, cell-based, HEK293, membrane potential dye (AID 2553;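 for B-score: B-score derived from integrated fluorescence ratio over the kinetic read; more negative B-score means stronger inhibition of depolarization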)). Conditions: ACh-evoked depolarization, at 10 µM; stronger effect = lower value.
Sequence of Short transient receptor potential channel 6 (Mus musculus) (Q61143 whole entry, looked up): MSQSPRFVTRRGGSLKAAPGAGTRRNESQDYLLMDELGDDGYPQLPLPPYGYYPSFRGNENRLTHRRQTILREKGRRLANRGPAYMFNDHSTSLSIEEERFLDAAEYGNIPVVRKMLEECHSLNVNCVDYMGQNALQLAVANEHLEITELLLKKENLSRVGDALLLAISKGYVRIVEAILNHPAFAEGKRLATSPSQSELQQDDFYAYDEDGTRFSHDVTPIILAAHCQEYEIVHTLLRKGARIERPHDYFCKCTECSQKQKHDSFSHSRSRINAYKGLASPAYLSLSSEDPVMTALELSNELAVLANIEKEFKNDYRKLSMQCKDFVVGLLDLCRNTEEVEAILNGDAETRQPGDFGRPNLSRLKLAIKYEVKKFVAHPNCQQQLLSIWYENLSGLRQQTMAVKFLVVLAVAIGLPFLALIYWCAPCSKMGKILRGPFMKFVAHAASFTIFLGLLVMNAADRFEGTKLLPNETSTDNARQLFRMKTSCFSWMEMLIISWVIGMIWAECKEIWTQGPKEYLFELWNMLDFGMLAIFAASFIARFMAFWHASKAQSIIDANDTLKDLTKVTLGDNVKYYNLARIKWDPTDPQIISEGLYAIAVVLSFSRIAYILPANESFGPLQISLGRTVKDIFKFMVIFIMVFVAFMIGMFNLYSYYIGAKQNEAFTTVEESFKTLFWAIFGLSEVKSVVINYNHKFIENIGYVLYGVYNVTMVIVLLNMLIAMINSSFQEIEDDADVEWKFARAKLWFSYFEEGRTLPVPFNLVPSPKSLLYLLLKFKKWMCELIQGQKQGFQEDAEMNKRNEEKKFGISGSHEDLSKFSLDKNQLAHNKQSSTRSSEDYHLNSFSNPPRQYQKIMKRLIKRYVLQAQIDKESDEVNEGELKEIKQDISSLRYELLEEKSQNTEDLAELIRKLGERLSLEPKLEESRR
In the case of `CC(=O)c1cc(C#N)c(SCC(=O)Nc2nccs2)nc1C`, the B-score is reported as “inactive”. In the case of `COc1ccc(Cl)cc1NC(=O)CCS(=O)(=O)c1cc2c(cc1C)NC(=O)CO2`, the B-score is reported as -5.71 (active). With `CSCCC(NC(=O)c1cc([N+](=O)[O-])cc([N+](=O)[O-])c1)c1nc2ccccc2[nH]1` (centres undefined) the B-score was “inactive”. With `CCCCNC(=O)C1CCC(CNS(=O)(=O)c2ccc(NC(C)=O)cc2)CC1` (centres undefined) the B-score was “inactive”. With `CCCCN(C)CCCNC(=O)c1cc(-c2cccs2)nc2ccccc12` the B-score was -6.6 (active). For `CCCCOC(=O)CCCc1ccc([N+](=O)[O-])cc1[N+](=O)[O-]`, the B-score was “inactive”. With `CN(C(=O)COc1nnc(-c2cccs2)c(-c2cccs2)n1)c1ccccc1` the B-score was “inactive”. With `COCc1ccc(CN2CCC(Oc3ccc(C(=O)NCc4ccccn4)cc3)CC2)o1` the B-score was “inactive”. `COC(=O)c1cccc(N(C(=O)c2ccco2)C(C(=O)NC2CCCC2)c2ccco2)c1` (centres undefined) was tested, and the B-score was “inactive”. With `COc1ccc(-c2ccc3nnc(SCC(=O)Nc4ccc(NC(C)=O)cc4)n3n2)cc1` the B-score was “inactive”. With `Cc1ccccc1CS(=O)(=O)CC1(O)CCN(C(=O)c2cccc(C(F)(F)F)c2)CC1` the B-score was “inactive”. In the case of `COc1ccc(NC(=O)CN(C)C(=O)c2ccc(COc3ccccc3)o2)cc1`, the B-score is reported as “inactive”. For `Cc1ccc(NC2CCCN(C(=O)CCc3cn[nH]c3)C2)cc1C` (centres undefined), the B-score was “inactive”. `CCN1CCN(c2ccc([N+](=O)[O-])cc2C(=O)c2ccc(Cl)cc2)CC1` was tested, and the B-score was -6.09 (active). `S=c1[nH]c2ccccc2c2ccccc12` was tested, and the B-score was “inactive”. With `Cc1ccc2nc(Nc3ccccc3)cc(C)c2c1` the B-score was “inactive”. In the case of `CN(C)CCCN(C(=O)c1ccc(S(=O)(=O)N2CCCCCC2)cc1)c1nc2cc3c(cc2s1)OCCO3`, the B-score is reported as “inactive”. For `Cc1ccc(C(=O)N2CC(=O)Nc3ccc(F)cc3C2c2ccc(F)cc2)cc1` (centres undefined), the B-score was “inactive”. For `COc1ccccc1C(=O)Nc1ccc(Nc2ccccc2)cc1`, the B-score was “inactive”. `Cc1ccc(S(=O)(=O)N2CCN(C(=O)c3ccc(-n4cncn4)c([N+](=O)[O-])c3)CC2)cc1` was tested, and the B-score was “inactive”. In the case of `Cc1nc(/N=C(\N)NC(=O)NC2CCCCC2)nc2ccccc12`, the B-score is reported as “inactive”. In the case of `CCOC(=O)CNC(=O)N1c2ccccc2Sc2ccccc21`, the B-score is reported as “inactive”. For `Cc1cc2oc3ccc(NCCC4CCCN4C)cc3c(=O)c2cc1C` (centres undefined), the B-score was -9.21 (active). For `c1ccc(-n2nnnc2-c2cccnc2)cc1`, the B-score was “inactive”. `CCOC(=O)C1=C(CSc2nnnn2C)N(C)C(=O)NC1c1ccccc1` (centres undefined) was tested, and the B-score was “inactive”. In the case of `CCOC(=O)c1[nH]ncc1CN1CCCC(C(=O)c2ccc(OC)cc2C)C1` (centres undefined), the B-score is reported as “inactive”. In the case of `Cc1cc(Nc2ccc(Cl)cc2)nc(N2CCOCC2)n1`, the B-score is reported as “inactive”. With `CC(=O)NC(C)c1nc2ccccc2n1Cc1ccccc1F` (centres undefined) the B-score was “inactive”. `CCN(CC)CCNc1ccc(Cl)cc1[N+](=O)[O-]` was tested, and the B-score was “inactive”. `CCC1=NN(C(=O)Cc2ccc([N+](=O)[O-])cc2)C(O)(c2ccc(Br)cc2)C1` (centres undefined) was tested, and the B-score was “inactive”. In the case of `COc1ccc(NC(=O)CN(C)C(=O)c2ccc(NC3CC3)c([N+](=O)[O-])c2)cc1`, the B-score is reported as “inactive”. `Cc1nc(-c2ccc(F)cc2)c(CC(=O)Nc2cccc(S(=O)(=O)N3CCOCC3)c2)s1` was tested, and the B-score was “inactive”. With `Cc1ccc(NC(=O)CCOc2ccccc2)cc1S(=O)(=O)Nc1ccccc1Cl` the B-score was “inactive”. For `Cc1c(CCOC(=O)CC23CC4CC(CC(C)(C4)C2)C3)sc[n+]1Cc1ccc([N+](=O)[O-])cc1`, the B-score was -5.88 (active). For `Cc1cc(Nc2ccc(N3CCOCC3)cc2)c2cccc(C)c2n1`, the B-score was -7.55 (active). `Cn1c(=O)c2c(nc(NCCNC(=O)c3ccco3)n2Cc2ccccc2F)n(C)c1=O` was tested, and the B-score was “inactive”. For `CC1=C[C@H]2Cc3cc(C)cc(C)c3S(=O)(=O)[C@@H]2C=C1`, the B-score was “inactive”. With `CCOCCCNc1nc(-c2ccccc2)nc2ccccc12` the B-score was “inactive”. `Cc1cc(OCc2ccc(C(=O)Nc3ccc(C(=O)O)cc3)o2)ccc1Cl` was tested, and the B-score was “inactive”. For `Cc1c(C(=O)N(C)CCc2cnn(C)c2)oc2c(F)cccc12`, the B-score was “inactive”. For `CCN1CCN(c2nc(Nc3cc(OC)ccc3OC)nc(Nc3cc(OC)ccc3OC)n2)CC1`, the B-score was -5.02 (active). In the case of `CN(C)CCOC(=O)C(c1ccccc1)C1(O)CCCC1` (centres undefined), the B-score is reported as -7.55 (active). In the case of `Cc1csc2ncc(C(=O)N(Cc3ccccc3)c3ccccn3)c(=O)n12`, the B-score is reported as “inactive”. In the case of `O=C(Nc1cccc(Cl)c1N1CCOCC1)c1cccnc1`, the B-score is reported as “inactive”. With `CCn1cc(C(=O)OCC(=O)Nc2cccc(C)c2)c(=O)c2ccc(C)nc21` the B-score was “inactive”. `CN(C)C(CNC(=O)c1cccc(S(=O)(=O)Nc2ccc(Br)cc2)c1)c1ccco1` (centres undefined) was tested, and the B-score was “inactive”. For `CC(Nc1nc(N2CCOCC2)nc2ccccc12)c1ccccc1` (centres undefined), the B-score was “inactive”. In the case of `C=CCOc1ccc(/C=C/C(=O)OCC(=O)NC2CCCCCC2)cc1`, the B-score is reported as “inactive”. For `Cc1nn(C)cc1C(=O)c1ccccc1`, the B-score was “inactive”. In the case of `c1ccc2c(c1)OCCOCCOCCO2`, the B-score is reported as “inactive”. In the case of `CC1CC(C)CN(CCOc2cccc3ccccc23)C1` (centres undefined), the B-score is reported as “inactive”. `CCc1ccc(C(=O)NNC(=O)C2CCN(c3ncnc4sc(C)c(C)c34)CC2)cc1` was tested, and the B-score was “inactive”. For `COc1cccc(-n2c(=S)[nH]c3c(oc4ccccc43)c2=O)c1`, the B-score was “inactive”. In the case of `Cc1cc(Cl)ccc1C(=O)C1CCCN(C(=O)c2nonc2C)C1` (centres undefined), the B-score is reported as “inactive”. In the case of `CN(CC(=O)Nc1ccccc1[N+](=O)[O-])Cc1ccc(Br)cc1`, the B-score is reported as -5.44 (active). In the case of `COc1ccc2c(C)cc3nnnn3c2c1`, the B-score is reported as “inactive”. For `O=C(O)CCCCCNc1ncnc2ccc(Br)cc12`, the B-score was “inactive”. For `CCc1ccc(NC(=O)Cn2ncn3c(cc4ccccc43)c2=O)cc1`, the B-score was “inactive”. For `Cc1nc(NCCN)c(C#N)c2c1COC(C)(C)C2`, the B-score was “inactive”. With `COc1ccc(Cc2nnc(SCC(=O)N(c3ccccc3)C(C)C)n(N)c2=O)cc1` the B-score was “inactive”. For `Cc1ccc(C(=O)Nc2sc(Cc3ccc4c(c3)OCO4)c(C)c2C(N)=O)cc1`, the B-score was “inactive”. For `Cc1nnc(SCc2ccc(C(=O)c3ccc(Cl)cc3)o2)n1-c1ccccc1`, the B-score was -6.02 (active). With `CCN(C(=O)Cc1c(C(=O)O)n(CC)c2ccccc12)c1ccccc1C` the B-score was “inactive”. In the case of `CC(C)(C)c1ccc(C(=O)NCc2nnc(SCC(=O)N3CCCc4ccccc43)n2-c2ccccc2)cc1`, the B-score is reported as “inactive”. For `O=C(Nc1cccc2ccccc12)N1CCN(Cc2ccc3c(c2)OCO3)CC1`, the B-score was “inactive”. For `COc1cccc(NC(=O)C/C(C)=N/NC(=O)C2CCCCC2)c1`, the B-score was “inactive”. `O=C(NCCCN1CCCCC1)C1CCCN(c2ncnc3c2nc2n3CCCCC2)C1` (centres undefined) was tested, and the B-score was “inactive”. In the case of `CC(C)Cc1nc(N2CCOCC2)c(C#N)c2c1CCC2`, the B-score is reported as “inactive”. With `CCOC(=O)C1CCN(Cc2c(C(=O)N3CCOCC3)nc3c(C)cccn23)CC1` the B-score was “inactive”. `CC(NC(=S)Nc1ccc(OC(F)F)cc1)c1ccc(F)cc1` (centres undefined) was tested, and the B-score was -5.09 (active). In the case of `COc1ccccc1Oc1ccc(N2CC(C(=O)OCC(=O)c3ccc(F)cc3)CC2=O)cc1` (centres undefined), the B-score is reported as “inactive”. In the case of `CCCCOc1ccc(CSC(=N)N)cc1[N+](=O)[O-]`, the B-score is reported as -6.92 (active). `O=C(Nc1ccccc1[N+](=O)[O-])C1C(c2ccccc2)=C1c1ccccc1` was tested, and the B-score was “inactive”. `COc1ccccc1OCC(O)CN1CCOCC1` (centres undefined) was tested, and the B-score was “inactive”. With `Clc1cc(NC2CCCCC2)ncn1` the B-score was “inactive”. `O=[N+]([O-])c1ccccc1Nc1ccc(O)cc1` was tested, and the B-score was -5.49 (active). In the case of `Cc1ccc(NC(=S)N(CCCN2CCC(C)CC2)Cc2ccco2)cc1`, the B-score is reported as “inactive”. `Cc1ccccc1NC(=O)Nc1ccccc1N1CCCCC1` was tested, and the B-score was “inactive”. For `Cn1c(=O)n(C)c2cc(C(=O)Nc3ccc4c(c3)OCO4)ccc21`, the B-score was -7.03 (active). In the case of `Cc1ccc2c(c1)N(CC(=O)N1CCC(O)CC1)C(=O)CO2`, the B-score is reported as “inactive”. In the case of `O=C1CC(c2ccccc2)=NN1c1ccc([N+](=O)[O-])cc1`, the B-score is reported as -8.01 (active). With `CC(C)CNC(=S)Nc1ccc(F)cc1` the B-score was “inactive”. In the case of `CCc1ccccc1NC(=O)CSc1nnc([C@@H](NC(=O)OC(C)(C)C)C(C)CC)o1` (some centres undefined), the B-score is reported as “inactive”. `O=C(NCCO)C(=O)NCC(c1ccc2c(c1)OCO2)N1CCN(c2ccc(F)cc2)CC1` (centres undefined) was tested, and the B-score was “inactive”. `Cc1ccc(S(=O)(=O)N(Cc2ccccc2)c2ccccn2)cc1[N+](=O)[O-]` was tested, and the B-score was “inactive”. `CC(C)(C)CN1CCNC(=O)C1CC(=O)NC1Cc2ccccc2C1` (centres undefined) was tested, and the B-score was “inactive”. With `COc1ccc(C)cc1S(=O)(=O)Nc1cc2c3c(c1)CCC(=O)N3CCC2` the B-score was “inactive”. With `CSCCC(NC(=O)c1ccc(=O)n(C)n1)c1nc2ccccc2[nH]1` (centres undefined) the B-score was -4.99 (active). For `CN(C)c1ccc(C2N(C)C(=O)c3ccccc3N2C)cc1` (centres undefined), the B-score was -7.38 (active). `CCCN=C1NC(=O)C(CC(=O)NCCc2ccc(OC)c(OC)c2)S1` (centres undefined) was tested, and the B-score was “inactive”. For `Cc1ccccc1Nc1scc(-c2ccc(Br)cc2)[n+]1-c1ccccc1C`, the B-score was “inactive”. In the case of `CCN(CC)S(=O)(=O)c1ccc(N2CC(C(=O)NCc3cccnc3)CC2=O)cc1` (centres undefined), the B-score is reported as -6.5 (active). With `OCCC1CN(Cc2ccc3nsnc3c2)CCN1C1CCCCC1` (centres undefined) the B-score was -5.65 (active). In the case of `CCN1C(=S)N[C@@H](CCc2ccccc2)[C@H](C(=O)OC)[C@H]1C`, the B-score is reported as “inactive”. For `Cc1cc(=O)[nH]c(SCc2ccc(Cl)cc2)n1`, the B-score was “inactive”. With `FC(F)(F)c1nc(-c2ccccc2)ncc1-c1nnnn1-c1ccccc1` the B-score was “inactive”. With `Cn1c(NC(=O)c2ccc3c(c2)OCO3)cc(=O)n(C)c1=O` the B-score was “inactive”. For `CCc1ccc(/C=N/NC(=O)c2ccc(OC3CCCC3)cc2)s1`, the B-score was “inactive”. For `CC(=O)OC(COc1ccc(F)cc1)Cn1cnc2ccccc21` (centres undefined), the B-score was “inactive”. With `O=C(NCc1ccc(Cl)cc1)NCc1ccc(Cl)cc1` the B-score was “inactive”. `COc1cccc(NC(=O)Nc2nnc(N3CCCCC3C)s2)c1` (centres undefined) was tested, and the B-score was “inactive”. For `CC(C)(C)n1nnnc1C(c1ccc2ncccc2c1)N1CCSCC1` (centres undefined), the B-score was -11.5 (active). For `O=S(=O)(Cc1ccccc1)c1nc2ccccc2n1Cc1ccccn1`, the B-score was “inactive”. In the case of `COc1ccc(Br)cc1/C=N/Nc1ccc(Cl)c(C(=O)O)c1`, the B-score is reported as “inactive”.
